Assay outcomes deposited in PubChem by National Center for Advancing Translational Sciences (NCATS).
FUS yeast rescue – qHTS for Suppressors of FUS Proteinopathy: Primary screen using FUS-linked yeast assay | 390,000 tested, 0.24% active | Potency, µM (series often up to 76.6 µM), usual class: activators | S. cerevisiae FUS-expressing, growth rescue, OD600, 24 h;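 also: plate controls were DMSO vehicle for no effect and reference control for full effect; nearly all actives have a fitted effect of over 55% in size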
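Galactose (2%) drives FUS expression in yeast precultured in raffinose; seeding density OD 0.005. Test compounds incubated 24hr at 30C and 99% humidity before absorbance at 600 nm was measured.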
Abeta rescue – qHTS for compounds that reverse cellular toxicity of Amyloid beta (A-beta) peptide in yeast: Primary Screen | yeast expressing A-beta42, growth rescue, OD600, 48 h; response scale: 0% DMSO, 100% iron-clioquinol control | Potency, µM (top dose mostly 46.1 µM), usual class: activators | 410,000 tested, 0.063% active; also: nearly all actives have a fitted effect of over 55% in size
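Yeast growth medium received pinned compounds, then yeast cells expressing toxic A-beta were added; plates incubated at 30 C for 48 hr. Growth read as absorbance at 600 nm, normalized to DMSO and equimolar FeCl3 plus clioquinol controls.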
aSyn yeast inh – qHTS of alpha-syn Inhibitors; Yeast expressing alpha-synuclein, growth rescue, BacTiter-Glo, 24 h; Potency, µM (series often up to 46.1 µM), for inactives: at the top dose growth rescue (activation), hits mostly activators; 370,000 tested, 0.14% active; also: % of control where 0% means no effect; nearly all actives have a fitted effect of over 65% in size
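Rescue of yeast growth: cells expressing toxic alpha-synuclein, induced in galactose at OD600 0.02, incubated with compound 24 h at 30 C. ATP luminescence quantified growth; inhibitors of toxicity appear as activators.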
TDP43 rescue – qHTS of TDP-43 Inhibitors | TDP-43 expressing yeast growth rescue, BacTiter-Glo, 24 h | Potency, µM (titrated, usually from 46.1 µM), for the others: at the highest dose growth rescue (activation), actives largely listed as activators | 410,000 tested, 1.8% active | AID 652104, 2013; also: % of control where 0% means no effect; nearly all actives have a fitted effect of over 50% in size
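Luminescence from BacTiter-Glo reports growth of TDP-43-expressing yeast after 24 hr at 30 deg C with compound. Cells were raffinose-pregrown to mid-log, then seeded in galactose medium at OD600=0.02.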
* = called active by the depositor; i = inactive; ? = inconclusive; nt = no result given; [ ] = dose if it differs, or a comment. Most compounds without a hit are left out; they make up all but 2.1% or so of the library. Calls follow the shape of the dose curve; as a rule, active = well fitted curve in the direction sought with a large enough effect; inconclusive = small, poorly fitted or top-dose-only effect, or another doubt; inactive = no such curve, though single readings can be large; an effect the other way counts as inactive or inconclusive. Potency is read from the fitted curve at half-maximal effect.

SMILES	FUS yeast rescue	Abeta rescue	aSyn yeast inh	TDP43 rescue
O=C(c1cc(COc2ccc(F)cc2Cl)on1)N1CCN(c2cnccn2)CC1	nt	i	1%	32µM*
O=C(CCS(=O)(=O)c1nc(-c2ccc3c(c2)OCO3)cc(C(F)(F)F)n1)Nc1ccc(F)cc1F	i	i	nt	13µM*
CCOc1cc(C)c(C(C)C)cc1S(=O)(=O)n1ccnc1CC	i	i	nt	20µM*
Cc1cc(/C=N/NC(N)=S)c(C)n1-c1cccc(Cl)c1	i	10µM*	17%	2%[0.397 µM]
Cc1nc(C)c(-c2ccc(SCC(=O)Nc3ccc(Cl)c(Cl)c3)nn2)s1	i	i	nt	18%
Nc1nc(SCc2ccccc2)ns1	i	i	0%	30%
Cc1cccc(NCc2ccc([N+](=O)[O-])s2)c1	i	i	27%	?
C=CCNc1ccc(C(=O)O)cc1	i	i	11%	14µM*
COc1ccccc1C1CC(c2cccs2)=Nc2ccccc2S1 (stereo not drawn)	i	i	8%	14%
COc1ccc(-c2csc(CCn3nc(C)cc3C)n2)cc1OC	i	i	22%	24%
COc1cccc(NC(=O)N2CCN(c3cccc(C)c3C)CC2)c1	i	i	0%	13µM*
Cc1cc(C2=CC(=O)C[C@H](c3ccc(F)cc3)C2)ccc1F	i	i	8%	22µM*
CCCCCCOc1ccc(/C=C/C(=O)Nc2sc3c(c2C(=O)OC)CCC3)cc1OC	i	i	nt	18µM*
Cc1occc1C(=O)N/N=C/C(Br)=C/c1ccccc1	i	i	-14%	14µM*
O=C(c1c(Cl)nc2sccn12)N1CCN(c2cccc(Cl)c2)CC1	i	i	-1%	14µM*
CCc1ccc2nc(N(Cc3cccnc3)C(=O)c3cccs3)sc2c1	i	i	nt	32µM*
O=C(Nc1cccc(F)c1)C1CCN(c2nc3ccccc3nc2C(F)(F)F)CC1	i	i	nt	17%
CCOC(=O)NC(=O)CSc1nc(-c2ccc(C)c(C)c2)cn1-c1ccccc1	i	i	0%	35µM*
COc1ccc(OC)c(-c2cc(C(=O)N3CCN(c4ccccc4)CC3)no2)c1	?	i	9%	22µM*
Cc1oc(-c2ccccc2Cl)nc1Cn1c(SCc2cccc(F)c2)nc2cccnc21	35µM*	?	nt	18µM*
Cc1ccc(-c2nc3cc(N)ccc3o2)cc1	i	i	-2%	0%
COc1ccc2c(c1)c1nnc(SC(C)C)nc1n2C	nt	nt	7.9µM*	nt
Cn1c(SCc2nc(-c3ccc(Cl)cc3)no2)nnc1-c1ccco1	i	i	5%	13µM*
CCOc1ccc(CCN2C(=S)N([C@@H](Cc3ccc(O)cc3)CN3CCC[C@@H]3CN3C(=S)NC[C@@H]3Cc3ccccc3)C[C@@H]2Cc2ccccc2)cc1	?	i	-29%	0%
COC(=O)c1cc(C)nc2c1c(=O)nc(SCc1ccccc1C)n2C1CC1	i	i	nt	?
SMILES	FUS yeast rescue	Abeta rescue	aSyn yeast inh	TDP43 rescue
CCn1cc(C(=O)OCC(=O)c2cc(C)n(-c3ccccc3)c2C)c(=O)c2ccc(C)nc21	i	i	2%	28%
COc1ccc(-c2cc(=O)oc3c4c(ccc23)OCN(Cc2ccccc2)C4)cc1	i	i	nt	5%
Cc1ccsc1C1Nc2ccc3ncccc3c2C2=C1C(=O)CC(C)(C)C2 (stereo not drawn)	13µM*	i	2%	-23%
COC(=O)c1cccc(NC(=S)Nc2cc(Cl)ccc2OC)c1	i	i	5%	22µM*
CCc1nn(C(C)C(=O)N2CCN(c3ccc(OC)cc3)CC2)c(=O)c2cc3occc3n12 (stereo not drawn)	i	i	0%	32µM*
O=C1c2ccccc2C(=O)N1c1ccccn1	nt	nt	-1%	nt
CC(C)CNS(=O)(=O)/C=C/c1ccccc1CCNC(=O)OC(C)(C)C	i	nt	nt	nt
Cc1cccc(N2C(=O)N(Cc3cc(=O)n4ccccc4n3)c3ccccc3S2(=O)=O)c1	?	i	nt	-4%
C[C@@H]1CCCN1c1cccc2c1S(=O)(=O)N1CC[C@H](C1)O2	i	nt	nt	nt
C/C(=N\NC(=O)Cc1cccs1)c1ccco1	i	nt	nt	nt
CC(C)CC(N)c1csc(NC(=O)NCCc2ccccc2)n1 (stereo not drawn)	i	i	2%	12%
CCc1cccc(NC(=O)C2CCCN(c3ncnc4onc(-c5ccc(F)cc5)c34)C2)c1 (stereo not drawn)	?	i	nt	2%
Cc1cccc(N2CCN(C(=O)c3noc4c3CCCCC4)CC2)c1C	i	i	nt	16µM*
O=C(CSCC(=O)N1CCCCC1)Nc1nc(-c2ccc(Cl)s2)cs1	i	i	-12%	20µM*
Cc1sc(NC(=O)c2ccco2)c(C(c2cccnc2)N2CCN(c3ccc(F)cc3)CC2)c1C (stereo not drawn)	?	i	?	25µM*
COc1cc2nc(N3CCCCC3)nc(NC3CCN(C)CC3)c2cc1OC	nt	nt	-1%	nt
CC(C)NC(=O)Cn1nc(N2CCN(c3ccccc3)CC2)ccc1=O	i	i	nt	15%
COc1cc(C2CC(=O)Nc3cc4c(cc32)OCCO4)cc(Br)c1OC (stereo not drawn)	i	i	nt	9%
Cc1ccc(-c2ccnc3cc(C)nn23)cc1	i	i	8%	20µM*
Cc1ccc(CNC(=O)CN2C(=O)CCc3cc(S(=O)(=O)N4CCCCC4)ccc32)cc1	i	i	nt	-28%
CC(=O)c1cc(-c2ccccc2)n(CC(=O)NCc2ccc(Cl)cc2)c1C	i	nt	nt	nt
C=CCOc1c(Cl)cc(/C=N/O)cc1OC	i	i	-6%	-4%
O=C(COC(=O)c1cc(-c2ccccc2)nc2ccccc12)NC1CC1	?	i	-1%[1.84 µM]	35µM*
COCCN(Cc1cccs1)S(=O)(=O)c1cc(-c2cc(C)no2)ccc1C	i	i	nt	35µM*
O=C(CSc1ccc(F)cc1)N1CCC(c2nc3ccccc3s2)CC1	i	i	27%	22µM*
SMILES	FUS yeast rescue	Abeta rescue	aSyn yeast inh	TDP43 rescue
CCCN(CCC)C(=O)Cn1c(=O)n(-c2cccc(C(F)(F)F)c2)c(=O)c2c(C)c(C)sc21	i	i	nt	7%
COc1ccc(Nc2ccc(C(=O)O)cc2[N+](=O)[O-])cc1	i	i	4%	?
CCOC(=O)[C@]12CCCC=C1N(Cc1ccco1)C(=O)[C@H](CC(=O)N1CCC(c3ccccc3)CC1)C2	i	i	2%	14%
CCc1cccc(NC(=O)Cn2nc(-c3cc(C)ccc3C)ccc2=O)c1	?	?	nt	28µM*
COc1cccc2c1[C@H](/C=C/c1ccccc1)[C@@H]([C@H](O)CO)OC2	i	nt	nt	nt
CCC[C@H]1NC(=O)[C@H](C)N(C)C(=O)C(C)(C)C(=O)C(C)NC(=O)[C@H](Cc2ccc(OC)cc2)N(C)C(=O)[C@H](C(C)C)N(C)C(=O)CNC(=O)[C@H](CC(C)C)N(C)C(=O)CNC(=O)[C@H]([C@@H](C)CC)OC(=O)[C@H]1C (stereo partly drawn)	?	i	11%	35µM*
COc1ccc(OC)c(NC(=O)CSc2ccc(-c3cccs3)nn2)c1	i	i	nt	10%
